# For some of these results: Results with a measured potency or affinity are listed apart.
# Tests used:
# Design in all cases: scale not given: direction of the effect not stated beside the values
# [1] = target: Protein translocase subunit SecA (Escherichia coli (strain K12)) (UniProt P10408); assay: Assay to Identify E. coli SecA ATPase Inhibitors; format: functional; conditions: 30 µM
# [2] = target: T1, Ubiquitin-activating enzyme e1, putative (Leishmania donovani (strain BPK282A1)) (UniProt E9BSI1); assay: Leishmania donovani Ubiquitin Activating Enzyme (LdE1); format: functional; conditions: 30 µM
# T1 sequence (whole entry): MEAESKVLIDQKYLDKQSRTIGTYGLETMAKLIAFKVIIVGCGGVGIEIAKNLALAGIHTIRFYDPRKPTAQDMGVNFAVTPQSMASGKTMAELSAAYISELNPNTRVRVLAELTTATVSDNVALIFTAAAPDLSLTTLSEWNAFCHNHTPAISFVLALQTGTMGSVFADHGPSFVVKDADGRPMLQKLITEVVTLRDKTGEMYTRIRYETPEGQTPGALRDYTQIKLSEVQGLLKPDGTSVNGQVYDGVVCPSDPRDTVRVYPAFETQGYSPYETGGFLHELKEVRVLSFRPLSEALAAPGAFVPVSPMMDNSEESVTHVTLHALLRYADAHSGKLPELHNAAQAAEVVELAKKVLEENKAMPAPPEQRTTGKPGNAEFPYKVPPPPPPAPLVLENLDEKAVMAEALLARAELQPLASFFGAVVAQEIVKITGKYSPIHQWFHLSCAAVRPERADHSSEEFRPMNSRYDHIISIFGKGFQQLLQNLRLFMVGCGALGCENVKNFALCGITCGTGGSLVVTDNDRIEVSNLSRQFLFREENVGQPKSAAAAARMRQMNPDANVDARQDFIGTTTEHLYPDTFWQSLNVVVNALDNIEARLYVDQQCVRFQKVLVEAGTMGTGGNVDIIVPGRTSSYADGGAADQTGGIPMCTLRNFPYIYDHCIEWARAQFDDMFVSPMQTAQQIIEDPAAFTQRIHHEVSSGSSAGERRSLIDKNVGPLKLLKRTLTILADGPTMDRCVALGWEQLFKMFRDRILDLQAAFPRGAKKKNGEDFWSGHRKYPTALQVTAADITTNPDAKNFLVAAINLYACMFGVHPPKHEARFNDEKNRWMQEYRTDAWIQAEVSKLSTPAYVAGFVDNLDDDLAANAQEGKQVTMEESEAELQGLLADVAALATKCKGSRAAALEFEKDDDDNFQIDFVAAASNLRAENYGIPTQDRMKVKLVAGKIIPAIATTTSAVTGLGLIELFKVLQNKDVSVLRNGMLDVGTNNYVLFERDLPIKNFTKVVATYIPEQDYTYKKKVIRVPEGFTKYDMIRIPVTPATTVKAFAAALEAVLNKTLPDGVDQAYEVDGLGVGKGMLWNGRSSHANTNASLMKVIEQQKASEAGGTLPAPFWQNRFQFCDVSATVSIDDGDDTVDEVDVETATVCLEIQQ
# [3] = target: AMP-activated protein kinase, AMPK (Homo sapiens) (UniProt P54646+O43741+P54619+Q9UGJ0+Q9Y478+Q13131+Q9UGI9); assay: AMP-dependent Kinase enzyme assay. An in vitro enzyme assay that detects ADP turnover that is directly proportional to AMPK activity. This uses naive AMPK that is activated during the assay with MK-8722; format: functional; conditions: 30 µM
# [4] = target: Sialic acid-binding Ig-like lectin 9 (Homo sapiens) (UniProt Q9Y336); assay: Hs-Siglec9 ALPHAscreen SOP 20170721; conditions: 10 µM
# Trypanosoma cruzi = assay: Trypanosoma cruzi phosphomannomutase and mannose-1-phosphate guanylyltransferase assay; format: functional; conditions: 10 µM
# [5] = target: T2, Arginase-2, mitochondrial (Homo sapiens) (UniProt P78540); assay: in vitro enzyme assay to detect the production of urea directly proportional to the activity of Arginase II; format: functional; conditions: 33.3 µM; further: in the data most compounds retested in dose-response had high values
# T2 sequence (whole entry): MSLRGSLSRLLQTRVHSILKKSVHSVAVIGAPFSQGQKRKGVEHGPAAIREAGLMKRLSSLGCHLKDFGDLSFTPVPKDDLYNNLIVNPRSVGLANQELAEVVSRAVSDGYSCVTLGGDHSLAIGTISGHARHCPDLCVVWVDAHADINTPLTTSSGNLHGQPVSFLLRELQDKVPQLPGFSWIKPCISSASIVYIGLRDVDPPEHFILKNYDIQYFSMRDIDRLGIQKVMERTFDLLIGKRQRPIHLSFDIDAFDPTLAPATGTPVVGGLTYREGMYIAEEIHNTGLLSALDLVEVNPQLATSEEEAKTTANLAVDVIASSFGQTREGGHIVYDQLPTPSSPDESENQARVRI
# [6] = target: T3, Proteasome subunit beta (Trypanosoma cruzi) (UniProt O96673); assay: Trypanosoma cruzi proteasome chymotrypsin-like activity (TcProtChymo) assay.; further: in the data most compounds retested in dose-response had high values; format: functional; conditions: 9.37 µM
# T3 sequence (whole entry): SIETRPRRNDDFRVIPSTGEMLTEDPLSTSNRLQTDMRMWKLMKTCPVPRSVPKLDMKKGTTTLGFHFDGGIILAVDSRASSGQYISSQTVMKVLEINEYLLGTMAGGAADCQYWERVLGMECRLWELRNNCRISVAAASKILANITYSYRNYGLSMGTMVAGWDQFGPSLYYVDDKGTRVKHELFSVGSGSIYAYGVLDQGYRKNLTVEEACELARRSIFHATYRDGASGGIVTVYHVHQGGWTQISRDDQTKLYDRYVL
# Homo sapiens = species: Homo sapiens; assay: To identify inhibition of the IFN signalling (Jak-Stat) pathway via expression of an eGFP reporter gene under the control of an IFN-stimulated response element (ISRE) containing MxA promoter.; format: functional; conditions: 30 µM
# [7] = target: T4, Tyrosyl-tRNA synthetase, putative (Trypanosoma cruzi (strain CL Brener)) (UniProt Q4DSP6); assay: Trypanosoma cruzi tyrosyl tRNA synthetase (TcYRS) _High Tyrosine SOP; format: functional; conditions: 30 µM; further: in the data most compounds retested in dose-response had high values
# T4 sequence (whole entry): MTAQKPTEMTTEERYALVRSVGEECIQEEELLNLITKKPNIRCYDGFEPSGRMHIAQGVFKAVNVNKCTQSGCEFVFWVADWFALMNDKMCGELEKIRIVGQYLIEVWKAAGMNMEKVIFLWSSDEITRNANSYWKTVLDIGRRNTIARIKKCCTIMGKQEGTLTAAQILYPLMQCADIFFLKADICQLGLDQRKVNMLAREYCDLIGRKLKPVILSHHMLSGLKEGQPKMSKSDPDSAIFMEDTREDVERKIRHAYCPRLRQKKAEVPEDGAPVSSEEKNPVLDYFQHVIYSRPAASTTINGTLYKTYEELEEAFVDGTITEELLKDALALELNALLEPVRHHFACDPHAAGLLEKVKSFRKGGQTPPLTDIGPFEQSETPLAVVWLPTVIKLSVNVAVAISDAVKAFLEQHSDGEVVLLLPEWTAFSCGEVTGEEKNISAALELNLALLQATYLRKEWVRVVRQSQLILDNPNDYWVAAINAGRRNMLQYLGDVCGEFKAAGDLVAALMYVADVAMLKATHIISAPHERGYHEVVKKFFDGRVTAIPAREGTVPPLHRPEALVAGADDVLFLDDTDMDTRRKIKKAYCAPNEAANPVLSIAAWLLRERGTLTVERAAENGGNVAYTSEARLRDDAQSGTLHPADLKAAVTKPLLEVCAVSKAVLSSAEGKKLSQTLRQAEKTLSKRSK
# [8] = target: T4, Tyrosyl-tRNA synthetase, putative (Trypanosoma cruzi (strain CL Brener)); assay: Trypanosoma cruzi tyrosyl tRNA synthetase (TcYRS) SOP; format: functional; conditions: 30 µM
# [9] = target: Chromo domain-containing protein 1 (Saccharomyces cerevisiae (strain ATCC 204508 / S288c) (Baker's yeast)) (UniProt P32657); assay: ScCHD-1 Enzyme Inhibition Assay; format: functional; conditions: 30 µM; further: in the data most compounds retested in dose-response had high values
# Chromo domain-containing protein 1 (Saccharomyces cerevisiae (strain ATCC 204508 / S288c) (Baker's yeast)), sequence (P32657 whole entry, the tested form may be a part): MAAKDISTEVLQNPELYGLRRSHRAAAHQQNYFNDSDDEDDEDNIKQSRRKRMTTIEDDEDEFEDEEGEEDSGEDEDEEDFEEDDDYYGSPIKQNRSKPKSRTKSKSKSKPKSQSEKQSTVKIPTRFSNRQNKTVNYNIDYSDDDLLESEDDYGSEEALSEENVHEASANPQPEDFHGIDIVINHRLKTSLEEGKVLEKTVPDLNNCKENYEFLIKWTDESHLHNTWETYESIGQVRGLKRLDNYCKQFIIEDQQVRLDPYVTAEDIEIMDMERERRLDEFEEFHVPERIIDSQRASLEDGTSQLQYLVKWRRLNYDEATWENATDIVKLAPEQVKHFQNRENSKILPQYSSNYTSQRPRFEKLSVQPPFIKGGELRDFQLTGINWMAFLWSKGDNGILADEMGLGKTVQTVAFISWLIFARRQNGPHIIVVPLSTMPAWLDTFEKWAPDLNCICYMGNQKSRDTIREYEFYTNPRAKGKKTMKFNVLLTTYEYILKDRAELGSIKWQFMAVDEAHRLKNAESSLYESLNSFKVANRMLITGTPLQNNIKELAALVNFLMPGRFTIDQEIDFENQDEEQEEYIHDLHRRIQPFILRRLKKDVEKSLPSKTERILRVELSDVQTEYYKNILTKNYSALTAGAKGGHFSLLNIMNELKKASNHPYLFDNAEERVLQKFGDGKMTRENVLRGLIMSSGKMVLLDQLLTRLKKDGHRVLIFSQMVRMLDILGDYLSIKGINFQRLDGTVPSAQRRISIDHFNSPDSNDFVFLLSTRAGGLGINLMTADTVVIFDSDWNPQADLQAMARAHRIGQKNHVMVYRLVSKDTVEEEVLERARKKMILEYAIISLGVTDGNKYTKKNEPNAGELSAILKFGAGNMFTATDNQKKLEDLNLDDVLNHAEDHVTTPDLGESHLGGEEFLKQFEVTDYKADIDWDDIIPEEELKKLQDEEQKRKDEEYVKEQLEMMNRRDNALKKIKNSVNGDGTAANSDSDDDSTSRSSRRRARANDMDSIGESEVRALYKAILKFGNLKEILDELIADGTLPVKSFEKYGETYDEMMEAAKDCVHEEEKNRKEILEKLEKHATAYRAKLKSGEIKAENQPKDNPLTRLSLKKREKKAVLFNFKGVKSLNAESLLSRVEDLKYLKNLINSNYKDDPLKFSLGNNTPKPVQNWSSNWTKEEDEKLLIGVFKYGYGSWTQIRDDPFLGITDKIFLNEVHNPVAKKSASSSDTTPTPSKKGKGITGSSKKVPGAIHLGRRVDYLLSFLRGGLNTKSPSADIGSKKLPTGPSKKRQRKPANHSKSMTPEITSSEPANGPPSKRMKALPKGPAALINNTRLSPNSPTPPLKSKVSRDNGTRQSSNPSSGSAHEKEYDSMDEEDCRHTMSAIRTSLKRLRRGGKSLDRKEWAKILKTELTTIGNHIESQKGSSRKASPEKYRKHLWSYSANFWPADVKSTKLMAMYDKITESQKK
# Protein translocase subunit SecA (Escherichia coli (strain K12)), sequence (P10408 whole entry): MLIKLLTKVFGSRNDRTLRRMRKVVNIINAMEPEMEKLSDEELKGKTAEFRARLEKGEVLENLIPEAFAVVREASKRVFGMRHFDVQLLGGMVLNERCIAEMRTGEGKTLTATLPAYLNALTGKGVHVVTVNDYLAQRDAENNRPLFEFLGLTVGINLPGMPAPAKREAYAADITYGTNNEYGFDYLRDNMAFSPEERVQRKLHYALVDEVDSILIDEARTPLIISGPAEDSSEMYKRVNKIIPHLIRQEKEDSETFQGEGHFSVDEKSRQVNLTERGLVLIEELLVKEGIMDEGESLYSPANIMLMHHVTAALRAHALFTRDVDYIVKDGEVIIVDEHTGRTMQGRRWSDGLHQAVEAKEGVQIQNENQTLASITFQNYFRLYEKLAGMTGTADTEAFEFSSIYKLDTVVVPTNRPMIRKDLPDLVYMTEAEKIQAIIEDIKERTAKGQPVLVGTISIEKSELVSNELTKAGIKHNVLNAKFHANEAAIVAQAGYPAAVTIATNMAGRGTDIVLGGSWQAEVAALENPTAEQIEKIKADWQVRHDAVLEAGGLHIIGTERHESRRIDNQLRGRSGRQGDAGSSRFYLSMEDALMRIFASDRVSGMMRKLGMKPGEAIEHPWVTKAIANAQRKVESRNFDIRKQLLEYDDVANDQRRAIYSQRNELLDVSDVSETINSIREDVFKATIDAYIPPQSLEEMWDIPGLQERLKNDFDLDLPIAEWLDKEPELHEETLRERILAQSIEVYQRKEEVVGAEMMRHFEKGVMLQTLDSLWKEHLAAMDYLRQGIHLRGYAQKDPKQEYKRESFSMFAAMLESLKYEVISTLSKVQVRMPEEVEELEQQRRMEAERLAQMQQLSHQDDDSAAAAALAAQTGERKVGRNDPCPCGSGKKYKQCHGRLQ
# Sialic acid-binding Ig-like lectin 9 (Homo sapiens), sequence (Q9Y336 whole entry): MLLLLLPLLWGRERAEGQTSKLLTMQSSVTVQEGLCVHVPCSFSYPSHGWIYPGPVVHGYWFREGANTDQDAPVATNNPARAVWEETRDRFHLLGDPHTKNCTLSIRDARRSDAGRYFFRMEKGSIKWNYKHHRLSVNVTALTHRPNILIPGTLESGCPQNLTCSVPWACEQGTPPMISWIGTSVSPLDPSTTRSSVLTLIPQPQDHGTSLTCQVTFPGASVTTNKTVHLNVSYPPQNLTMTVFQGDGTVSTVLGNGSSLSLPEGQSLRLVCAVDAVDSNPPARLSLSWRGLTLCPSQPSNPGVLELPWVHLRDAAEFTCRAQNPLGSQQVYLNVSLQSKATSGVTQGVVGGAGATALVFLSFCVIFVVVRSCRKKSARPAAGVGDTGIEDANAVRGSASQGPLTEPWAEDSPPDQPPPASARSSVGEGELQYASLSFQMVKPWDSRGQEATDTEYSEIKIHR
SMILES,Percent Effect [1] [%],Percent Effect [2] [%],Percent Effect [3] [%],Percent Effect [4] [%],Percent Effect (Trypanosoma cruzi) [%],Percent Effect [5] [%],Percent Effect [6] [%],Percent Effect (Homo sapiens) [%],Percent Effect [7] [%],Percent Effect [8] [%],Percent Effect [9] [%]
Cc1cccc(C(=O)NCc2ccc(N3CCCCC3)nc2)n1,-0.795,13.9,3.85,4.23,-2.97,-1.5,11.8,24.3,8.33,15.2,-1.41
C[C@@H]1CN(C2(C(=O)N3CCCCCC3)Cc3ccccc3C2)C[C@H](C)O1,-2.48,6.94,-6.6,11,6.51,3.97,-0.702,-2.77,2.1,2.56,-1.63
COc1ccc(CNCc2c(C)nn(C)c2N2CCOCC2)cc1,-5.07,18.2,-11.5,0.605,3.82,0.21,14.5,-34.5,8.57,21.2,-13
COc1ccc(F)cc1S(=O)(=O)NCC(c1cccn1C)N(C)C (configuration not stated),-3.57,8.22,-1.87,-2.56,0.196,3.64,11.5,7.4,7.53,20,-6.57
CC(OCC1CC1)C(=O)N1CCCN(c2ncccc2C#N)CC1 (configuration not stated),-5.69,23.7,-5.36,-8.93,-0.0934,-8.99,2.79,-5.09,6.4,-8.64,-5.69
CNc1oc(-c2ccc(OC)c(S(=O)(=O)N3CCCCC3)c2)nc1C#N,-1.33,1.33,15.5,7.55,-5.7,-6.51,9.98,-4.26,5.29,2.56,-9.36
CCc1nc(CN(C(C)=O)C2CCN(Cc3cnc(C)cn3)C2)no1 (configuration not stated),-1.41,22.8,-8.69,-10.4,-3.31,4.18,5.16,27.4,4.43,13.9,-6.99
CN(Cc1cccc(F)c1)C(=O)CN1CCCCC1Cn1cncn1 (configuration not stated),-1.08,-2.6,-0.897,5.97,1.08,-4.14,9.32,-1.75,4.3,-1.24,-0.771
Cc1nnc(CN2CCCC(c3cc(C(N)=O)[nH]n3)C2)o1 (configuration not stated),-3.02,-5.41,0.969,11.5,-1.23,0,-2.34,2.07,-1.48,-1.24,1.61
O=C(c1cccn2ccnc12)N1CCCN(c2cccnn2)CC1,-3.74,-5.2,6.04,5.27,4.8,1.9,-0.404,-11.5,0.952,2.35,-10.1
CCn1nc(-c2ccccc2F)ccc1=O,-4.01,0,-2.64,-3.3,-9.29,-12.7,4.55,11.8,-1.07,8.64,-2.39
CCC(=O)N1CCC(Cc2ccccc2-c2ccccc2)(C(N)=O)C1 (configuration not stated),-3.32,13.3,10.4,-2.64,3.94,7.69,8.37,16.6,1.06,16.7,-4.71
CC(C)c1ncc2c(n1)CN(Cc1ccc(C(N)=O)cc1)CC2,-5.85,18.4,-25.7,-1.87,10.7,-2.68,11.5,11.1,12.2,19.5,-14.2
COCCN1C[C@@H](C)[C@@]2(COCCN(C(=O)c3cnc(C)cn3)C2)C1,0.144,10.7,6.23,3.86,-3.28,-21.3,12.7,-11.1,-5.21,12.5,-6.61
Cc1cc(CNC(=O)N2CCCN(Cc3ccccc3)CC2)no1,-3.91,12.7,-1.73,0.846,-5.38,-2.66,10.7,18.1,2.46,11.4,-4.24
Cc1ccc(CN2CC[C@H]3C[C@@H](c4nc(C5CC5)cs4)O[C@@H]3C2)o1,-2.45,2.6,0.23,10,10.1,-48.3,16.3,36.5,10.8,16.1,-1.64
Cc1cccc(CN2CCc3c(nc(N4CCC(C)CC4)[nH]c3=O)C2)n1,-4.27,4.05,14.3,2.26,4.15,-0.696,5.3,-12.8,8.6,14.3,-8.43

# Source: ChEMBL document CHEMBL3988442, “University of Dundee, Small-Polar-MMV Screening Library” (2021)
